Screening data from PubChem BioAssay.
Only some compounds are listed: those with a hit (about 9.9% of all), similar ones and a draw of the others.
MCF10A rerep: DNA re-replication induction in MCF 10a cells | Potency, µM (top dose mostly 46.1 µM), inactives show top-dose activity, positive = re-replication, hits mostly activators | 350,000 tested, 2.9% active | MCF 10A DNA re-replication, Hoechst nuclear intensity, 48 h; note: potency is the fitted concentration of half-maximal effect; % of control where 0% means no effect; nearly all actives have a fitted effect of over 50% in size
KB-V1 cytotox: kills drug-selected multidrug resistant KB-V1 cells. KB-V1 MDR cells viability, CellTiter-Glo, 72 h. Potency, µM (titrated, usually from 46.1 µM), usual class: cytotoxic. 400,000 tested, 3.4% active; note: potency is the fitted concentration of half-maximal effect; % is set by controls: 0 for no effect and ±100 for the full control effect; nearly all actives have a fitted effect of over 60% in size
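Potencies derive from concentration-effect curves fitted to normalized luminescence (CellTiter-Glo) of KB-V1 cells treated for 72 h at 37 degrees C in phenol-red-free DMEM containing 10% FBS.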
IL1B secr inh: inhibitors of inflammasome signaling (IL-1 beta secretion) | AID 743279 | THP-1 LPS/ATP IL-1B secretion, AlphaLISA, 16 h; stronger effect = lower value | activity change, % at 57.5 µM | 360,000 tested, 4.7% active; in the data active = activity change below about -50%; inconclusive = mostly about -30% to -49%; note: % is set by controls: 0 for no effect and ±100 for the full control effect
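THP-1 cells pretreated 1 hr with compounds (up to 57.5 uM final), then stimulated with LPS (250 ng/mL final) plus ATP (1.25 mM final); secreted IL-1B measured by AlphaLISA after 16 hr, decreased signal indicating inhibition.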
KB-3-1 tox: kills parental KB-3-1 adenocarcinoma cells. Potency, µM (highest dose often 46.1 µM), usual class: cytotoxic. KB-3-1 viability, CellTiter-Glo ATP luminescence, 72 h. 400,000 tested, 1.4% active; note: potency is the fitted concentration of half-maximal effect; % is set by controls: 0 for no effect and ±100 for the full control effect; nearly all actives have a fitted effect of over 60% in size
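Viability of parental KB-3-1 cells, measured by CellTiter-Glo luminescence, followed a 72 h incubation at 37 °C with pinned compounds in phenol-red-free DMEM containing 10% FBS.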
SW480 rereplic: DNA re-replication induction in SW480 cells | SW480 DNA re-replication, Hoechst DNA content imaging, 48 h | 340,000 tested, 1.8% active | Potency, µM (series often up to 46.1 µM), inactives show at the highest dose re-replication activation, actives largely listed as activators; note: potency is the fitted concentration of half-maximal effect; % of control where 0% means no effect; nearly all actives have a fitted effect of over 55% in size
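Image-based DNA-content assay: after two days of treatment, nuclei were labelled with the DNA dye Hoechst and imaged, and hits were compounds raising the count of nuclei showing high fluorescence intensity.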
An asterisk follows results filed as active; i = inactive; u = inconclusive; x = no result shown; ! = not confirmed by another sample. Unless noted, calls come from the whole dose curve; as a rule, active = well fitted curve in the direction sought with a large enough effect; inconclusive = small, poorly fitted or top-dose-only effect, or another doubt; inactive = no such curve, though single readings can be large; an effect the other way counts as inactive or inconclusive.

SMILES | MCF10A rerep | KB-V1 cytotox | IL1B secr inh | KB-3-1 tox | SW480 rereplic
CN(C)S(=O)(=O)c1ccc(Cl)c(NC(=O)CSc2nc3c(cc2C#N)C(=O)CC(C)(C)C3)c1 | 2.9µM* | i | -6 | i | u
COc1ccc(CNC(=O)COC(=O)CO/N=C(\C)c2ccc3c(c2)OCO3)cc1 | u | u | 6 | i | u
C=CCOc1ccc(Br)cc1CNCCCN1CCOCC1 | 0% | i | -62* | i | 0%
COc1cccc(-c2cc(=O)c3cc(NC(C)=O)ccc3[nH]2)c1 | 23µM* | i | 59 | i | 16µM*
COc1ccc(OC)c(C2=NS(=O)(=O)N(C)C(C(=O)Nc3ccc(F)cc3F)=C2)c1 | 9% | 13µM*! | 8 | i | 3%
COc1ccc(/C=C2\CCC/C(=C\c3ccc(OC)c(OC)c3OC)C2=O)c(OC)c1OC | 13% | i | 0 | i | 1%
Cc1ccc(S(C)(=O)=NS(=O)(=O)c2cccc3nsnc23)cc1 (centres undefined) | 3% | i | -53* | i | 2%
c1csc(-c2csc3ncnc(NCCCN4CCOCC4)c23)c1 | 0% | 3.3µM* | -6 | u | -1%
O=C1OCCN1C(=O)[C@H]1[C@H](c2ccc([N+](=O)[O-])cc2)C(c2ccc(F)cc2)=NN1c1ccc(Br)cc1 | -31% | i | u | i | -1%
Cc1ccc(C)c(N2CCN(C(=O)CNS(=O)(=O)c3cccs3)CC2)c1 | 0% | i | -1 | i | 0%
Cc1ccc(S(=O)(=O)CCc2nnc(NC(=O)CCl)s2)cc1C | u | i | -100* | u | u
CC(=O)c1ccc(OCCCC(=O)Nc2ccc(C)c(S(=O)(=O)N(C)C)c2)cc1 | 4% | 23µM* | 20 | 21µM* | 32%
O=C(NC(=S)Nc1ccccc1N1CCCCC1)c1ccc(F)cc1Cl | 25% | u | 0 | u | 2%
CC(C)(C)c1ccccc1OCCCCCn1ccnc1 | -2% | u | -98* | i | 2%
COc1ccc(C(=O)CSc2nc(=O)n(Cc3cccnc3)c3c2CCC3)cc1 | 5% | 15µM* | -15 | i | 4%
NC(=S)N/N=C/c1ccc(-c2cc(Cl)cc(Cl)c2)o1 | 13µM* | u | -18 | i | -3%
NNc1nc(-c2ccccc2)c2cc(Cl)ccc2n1 | 10µM* | i | -28 | i | -53%
COc1cc(C2c3c(-c4cc(Cl)c(C)cc4O)n[nH]c3C(=O)N2Cc2cccnc2)ccc1O (centres undefined) | 17% | u | -59* | i | 0%
CSc1nc(NCc2ccco2)c2ccccc2n1 | 1% | 12µM* | -13 | u | -33%
O=C(/C=C/c1ccccc1O)c1ccco1 | 15µM* | u | -14 | u | u
CC(C)(C)CC(=O)Nc1nnc(SCC(=O)N2CCCCC2)s1 | 19% | i | 16 | i | -8%
O=C(Nc1ccc(S(=O)(=O)N2CCCC2)cc1)c1ccc(CN2CCOCC2)cc1 | 4% | u | -22 | u | -6%
COCCSc1nnc(NC(=O)CS(=O)(=O)c2ccc(C)cc2)s1 | 0% | i | 3 | i | -8%
CC1CCN(S(=O)(=O)c2ccc3c(c2)c(=O)c(C(=O)NCc2ccco2)cn3C)CC1 | 12% | 9.2µM* | -11 | u | 4%
CC1CCN(CC(=O)Nc2ccc(S(=O)(=O)N3CCCCC3)cc2)CC1 | 2.3µM* | i | 0 | i | 12%
SMILES | MCF10A rerep | KB-V1 cytotox | IL1B secr inh | KB-3-1 tox | SW480 rereplic
CC1(C)CC(NNCCC#N)=CC(=[N+]2CCCC2)C1 | u | i | 15 | i | 2%
CCOC(=O)c1nnn(-c2ccccc2)c1C | 3% | i | -20 | i | 6%
Cc1ccccc1NC(=O)c1nc(S(C)(=O)=O)ncc1Cl | u | i | -98* | i | u
COc1ccc(NC(=O)Nc2cccc(OC)c2)cc1 | 1% | i | -75* | i | -1%
O=C(COc1ccc2ccccc2c1)Nc1ccc(Br)cc1C(=O)O | 9.2µM* | i | -4 | u | -3%
COC(=O)c1cc2occc2n1CC(=O)Nc1ccc(OC)c(OC)c1OC | 4% | i | 20 | i | -3%
